Test results reported in PubChem BioAssay AID602289 (National Center for Advancing Translational Sciences (NCATS), 2012).
The whole screen tested about 2,400 compounds, of which about 40 (2%) were called active. Inconclusive results (about 1%) are left out. The sample holds actives, similar compounds and a random draw of the others, so the mix is not that of the screen.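 The calls were made as follows: active = inhibition at or above 60%; inconclusive = inhibition from 0% up to below 60%; inactive = no inhibition observed.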

Assay: qHTS Assay for Small Molecule Inhibitors of Mitochondrial Division or Activators of Mitochondrial Fusion: Hit Validation in Malachite Green Assay;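 as to inhibition: plate controls were DMSO wells with GTPase for no effect and protein-free buffer wells for full effect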
Conditions: purified GTPase, malachite green phosphate release, A650; hits give high values
Source text: The budding yeast S. cerevisiae is a powerful system to study mitochondrial fusion. Unlike other organisms, yeast cells without functional mitochondrial DNA (mtDNA) can be propagated and studied as long as they maintain a mitochondrial compartment and are provided with a fermentable carbon source. When mitochondrial fusion is blocked in yeast, mitochondrial tubules rapidly fragment and division continues unopposed. Under conditions where fusion is compromised in mammalian cells, nearly identical changes in mitochondrial structure have been observed. Thus, these findings indicate that steady state mitochondrial structure in cells is a characteristic and specific indicator of fusion activity. Mounting evidence has pointed to a connection between mitochondrial dynamics and apoptosis in mammalian cells. These studies indicate that in mammalian cells mitochondrial dynamics are more integrated into cellular processes than in yeast cells and have evolved not only to distribute the organelle but also to aid in the regulation of cellular homeostasis. Mitochondrial fusion proteins attenuate apoptosis by inhibiting the release of cytochrome c from mitochondria, in part by controlling cristae structures. Thus, small molecules that inhibit mitochondrial fusion may promote apoptosis and potentially act as novel chemotherapeutics and stimulation of apoptosis has become an attractive target of anti-cancer therapies. To identify inhibitors of mitochondrial division, we exploit the growth phenotypes of mitochondrial fusion-defective mutants. The temperature sensitive fusion alleles, such as fzo1-1 and mgm1-5, cause mitochondrial membranes to fragment in cells under non-permissive conditions and cells lose mtDNA, and are unable to grow in the presence of non-fermentable carbon source glycerol. Inhibiting mitochondrial division rescues growth. The hits were tested by the assay provider in a malachite green assay. NIH Chemical Genomics Center [NCGC] NIH Molecular Libraries Probe Production Centers Network [MLPCN] MLPCN Grant: MH081279 Assay Submitter (PI): Jodi M. Nunnari
Malachite Green Reagent Malachite Green carbinol base- Aldrich 229105 Ammonium molybdate - Sigma A7302 For 100 mL Malachite Green reagent in 1N HCl 16 mL conc. HCL + 32 mL H20 = 48 mL 4N HCl 34 mg malachite green base into 40 mL 1N HCl (10 mL 4N HCl + 30 mL H20) 1 g ammonium molybdate in 15 mL 4N HCl Mix Solutions together. Bring up to […] with H2O. Filter using a 0.2 um tissue culture filter unit (has plastic bottle attached) store at 4 masculine C. (Avoid Glassware/Plastics washed in detergent. Mix solutions in 50 mL conical vials.) For 20 uL reaction volume 1.0 uL Test Drug or DMSO: Added first to each well […]: 25 mM Hepes/Pipes pH 7.0 (H/P) 2.0 uL: 50 mM MgCl2 (final 5mM) 2.32 uL: 1 M NaCl (with contributing protein salt, Final = 150mM) 13.4 uL per reaction. Can be mixed in larger volume (Mini Master Mix) 1.6 uL: Protein 7.5 uM or Protein Freezing Buffer. (Final = 0.6uM) After Protein Added to mini Master Mix, 15ul Total Master Mix added to each well with drug. 4 uL: 500 uM GTP (Final = 100uM), Dilute with 25 mM H/P, store on ice. 20 uL Total Volume Make Master Mix: (Calculate desired reactions and add a few for multi-channel pipetting volume). Multiply the number of desired reactions by 13.4 uL for total Mini Master volume. Multiply the number of desired reactions by 1.6 uL for total Protein volume. Mix, and keep on ice until added to wells. Add 15 uL of Master Mix to each reaction well, incubate with drug for 10 min. For Positive (No Drug) controls add 15 uL Master Mix to wells with only 1 uL DMSO. Make PFB (Protein Freezing Buffer) (no Protein) Master Mix. Multiply the number of desired reactions by 13.4 uL for total Mini Master volume. Multiply the number of desired reactions by 1.6 uL for total PFB volume. Mix, and keep on ice until added to wells Add 10 uL of PFBMaster Mix to each Phosphate Standards well, and 15 uL to each negative control well with DMSO. […]

inhibition, active:
CC(C)c1nnc(NC(=O)C2c3ccccc3Oc3ccccc32)s1 93.8%
CCCc1cc(C(N)=O)c(NC(=O)c2ccoc2C)s1 101%
O=C(Oc1c(Cl)cc(Cl)c2cccnc12)c1ccco1 67.8%
CCNC(=O)C(=O)N/N=C/c1cc([N+](=O)[O-])ccc1O 78.8%
Oc1c(Cl)cc(Cl)c2cccnc12 86%
O=C1/C(=C\c2ccc(O)c(O)c2)SC(=S)N1Cc1ccccc1 94.2%
COc1ccc(-c2nnc(NC(=O)c3ccc(F)cc3)o2)cc1 63.4%
c1ccc(-c2nnc3sc(-c4csc5c4CCCC5)nn23)cc1 99.9%
O=c1c2ccccc2sn1-c1cc(S(=O)(=O)N2CCOCC2)ccc1N1CCCC1 103%
CC(Oc1cccc(Cl)c1)C(=O)Nc1nc(-c2ccccn2)cs1 (centres undefined) 68.3%

inhibition, inactive:
Cc1cccc(-c2nc(CS(=O)CC(=O)NC(C)CCc3ccccc3)c(C)o2)c1 (centres undefined)
Cc1ccc(C)c(NC(=O)c2ccccc2Sc2ccc([N+](=O)[O-])cc2Cl)c1
CC(=O)Nc1cccc(C(=O)/C=C/c2ccc(Br)cc2)c1
CCC1CCc2c(sc(NC(=O)c3ccoc3C)c2C(N)=O)C1 (centres undefined)
COc1cc(/C=C2\SC(N3CCCCC3)=NC2=O)cc(OC)c1OC
Cc1cc(=O)oc2c(C(=O)/C=C\c3cccs3)c(O)ccc12
COc1ccc(N=Nc2nc(-c3ccccc3)c(-c3ccccc3)[nH]2)cc1
CNC(=O)c1ccsc1NC(=O)C1CCN(S(=O)(=O)c2ccc(Cl)s2)CC1
c1ccc(NCc2nc3ccccc3n2CCOc2ccccc2)cc1
CCN(Cc1ccccc1)C(=O)c1oc2ccc(S(=O)(=O)N3CCOCC3)cc2c1C
O=C(CCc1ccc(Oc2cc([N+](=O)[O-])cc([N+](=O)[O-])c2)cc1)Nc1cccc(Cl)c1
Cc1nc(CS(=O)(=O)c2ccc(Cl)cc2)cc(Sc2ccccc2Cl)n1
COc1ccccc1NC(=O)N(Cc1ccccc1)c1ccccn1
COc1ccc(/C=C/C(=O)N2CCCc3ccccc32)c(OC)c1
C[C@@]12C(=O)N(Cc3ccccc3)CC(=O)N1[C@H]1c3cc(Cl)ccc3OC[C@@H]1[C@@H]2c1ccccc1
Cc1ccc(C)c(N2CCN(C(=O)c3csc4ccccc34)CC2)c1
O=C(COc1cc2oc(=O)cc(-c3ccccc3)c2cc1Cl)NCc1ccccn1
COc1ccc(-c2ccc(-c3nc4ccc(C)cn4c3NC3CCCCC3)cc2OC)cc1
CCOC(=O)N=Nc1c(O)n(Cc2ccccc2)c2ccccc12
CN(C)c1cccc(NC(=O)c2ccco2)c1
Cc1ccc(C)c(N2CCN(C(=O)CCCn3c(=O)c4cccn4c4cccnc43)CC2)c1
Cc1c(C(=O)O)cccc1-c1ccc(/C=N/Nc2ccc(Br)cc2)o1
Cc1ccc(NCc2n[nH]c(=S)n2-c2cccc(Cl)c2)cc1
O=C(Nc1ccc(N2CCOCC2)c(S(=O)(=O)Nc2ccccc2Cl)c1)c1ccccc1
COc1ccc(-c2cc(C(=O)OC(C)C(=O)Nc3c(C)n(C)n(-c4ccccc4)c3=O)c3ccccc3n2)cc1 (centres undefined)
CCOC(=O)c1sc(NC(=O)c2ccco2)c(C#N)c1C
Cc1cccn2c(=O)c(/C=C(\C#N)C(=O)NCc3ccco3)c(N3CCCCC3)nc12
COc1ccc(C2=NOC(Cn3nc(C(=O)NCc4ccco4)cc3-c3ccccc3)C2)cc1 (centres undefined)
C=CCN(c1ccccc1)S(=O)(=O)c1ccc2c(c1)NC(=O)C(C)S2 (centres undefined)
CCC(CC)C(=O)Nc1cc(C(=O)OC)ccc1C(=O)OC
Cc1nc(CS(=O)(=O)c2ccccc2)cc(Sc2ccc(Cl)cc2Cl)n1
COCCCNc1nc2ccccc2nc1NS(=O)(=O)c1cccc(Cl)c1
O=S(=O)(Nc1cccc2c1CCCC2)c1ccc(Cl)cc1
COc1ccccc1/C=C/C(=O)c1ccc(NC(C)=O)cc1
Cc1ccccc1N=C(NOCc1ccccc1)c1nonc1N
CCCCN(CC)c1nc(-c2ccncc2)nc2ccccc12
CCOC(=O)Nc1sc2c(c1C#N)CCC(C)C2 (centres undefined)
CC(C)(C)c1ccc(/C=C/C(=O)Nc2ncccn2)cc1
CCCCc1cc(=O)oc2cc(OS(C)(=O)=O)ccc12
Cc1c(Cl)cccc1Nc1nc(N)nc(CSc2nc3ccccc3s2)n1
COc1cccc(COc2ccc3c(C)cc(=O)oc3c2)c1
O=[N+]([O-])c1ccc(O)c(P(=O)(c2ccccc2)c2ccccc2)c1
CCCCCCSc1ccc([C@@H]2[C@@H]3C(=O)N(C)C(=O)[C@@H]3[C@]3(C(=O)OC)CCCCN23)cc1OC
COc1cccc(COc2ccc3ccc(=O)oc3c2)c1
COc1ccccc1N1CCN(C(=O)c2cc(=O)c3c(C)cc(C)cc3o2)CC1
Cc1cc2c(cc1C)CSC(c1ccccc1O)SC2
O=c1c2ccccc2nc(/C=C/c2cccnc2)n1Cc1ccccc1
O=C(c1ccc(COc2ccc(Cl)cc2)o1)N1CCN(Cc2ccc3c(c2)OCO3)CC1
Cc1ccc(SCCNS(=O)(=O)c2ccc3c(c2)OCCO3)cc1
CC1=C(C)CC(C(=O)NNC(=O)c2csc3c2CCC(C(C)(C)C)C3)C(C(=O)O)C1 (centres undefined)
Cc1ccc(C(=O)c2c(NC(=O)c3ccccc3C)sc(C)c2C)cc1
CCCCn1c(N2CCC(Cc3ccccc3)CC2)nc2c1c(=O)[nH]c(=O)n2C
COc1cc2c(cc1NC(=O)CSc1nc3ccccc3[nH]1)oc1ccccc12
Nc1nc(Nc2cccc(Cl)c2)nc(NCc2ccco2)c1[N+](=O)[O-]
Cc1ccc2nnn(Cc3cccc(C(C)(C)C)c3O)c2c1
Cc1ccc(S(=O)(=O)NC23CC4CC(CC(C4)C2)C3)cc1
C=CCc1cc2c(oc(=O)c3ccccc32)c(C)c1O
COc1ccc2ccccc2c1C(=O)/C=C\c1ccoc1
COc1ccc(/C(N)=N/OC(=O)C2CCC(=O)N2S(=O)(=O)c2ccc(C)cc2)cc1 (centres undefined)
